According to PubChem BioAssay (NCATS):
Results filed as inconclusive are left out. Entries that show only a call come without a potency. Activity calls are given as the source filed them. Unless noted, calls follow the shape of the dose curve; as a rule, active = well fitted curve in the direction sought with a large enough effect; inconclusive = small, poorly fitted or top-dose-only effect, or another doubt; inactive = no such curve, though single readings can be large; an effect the other way counts as inactive or inconclusive.

How the values were obtained:
[1] = biological target: Voltage-gated inwardly rectifying potassium channel KCNH2 (Homo sapiens) (UniProt Q12809); assay: qHTS Assay for Small Molecule Inhibitors of the Human hERG Channel Activity (AID 588834);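 also: top concentration of the series differs between compounds; lower thallium flux fluorescence means stronger hERG block; nearly all actives have a fitted effect of over 50% in size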
Chain of Voltage-gated inwardly rectifying potassium channel KCNH2 (Homo sapiens) (Q12809 whole entry, looked up): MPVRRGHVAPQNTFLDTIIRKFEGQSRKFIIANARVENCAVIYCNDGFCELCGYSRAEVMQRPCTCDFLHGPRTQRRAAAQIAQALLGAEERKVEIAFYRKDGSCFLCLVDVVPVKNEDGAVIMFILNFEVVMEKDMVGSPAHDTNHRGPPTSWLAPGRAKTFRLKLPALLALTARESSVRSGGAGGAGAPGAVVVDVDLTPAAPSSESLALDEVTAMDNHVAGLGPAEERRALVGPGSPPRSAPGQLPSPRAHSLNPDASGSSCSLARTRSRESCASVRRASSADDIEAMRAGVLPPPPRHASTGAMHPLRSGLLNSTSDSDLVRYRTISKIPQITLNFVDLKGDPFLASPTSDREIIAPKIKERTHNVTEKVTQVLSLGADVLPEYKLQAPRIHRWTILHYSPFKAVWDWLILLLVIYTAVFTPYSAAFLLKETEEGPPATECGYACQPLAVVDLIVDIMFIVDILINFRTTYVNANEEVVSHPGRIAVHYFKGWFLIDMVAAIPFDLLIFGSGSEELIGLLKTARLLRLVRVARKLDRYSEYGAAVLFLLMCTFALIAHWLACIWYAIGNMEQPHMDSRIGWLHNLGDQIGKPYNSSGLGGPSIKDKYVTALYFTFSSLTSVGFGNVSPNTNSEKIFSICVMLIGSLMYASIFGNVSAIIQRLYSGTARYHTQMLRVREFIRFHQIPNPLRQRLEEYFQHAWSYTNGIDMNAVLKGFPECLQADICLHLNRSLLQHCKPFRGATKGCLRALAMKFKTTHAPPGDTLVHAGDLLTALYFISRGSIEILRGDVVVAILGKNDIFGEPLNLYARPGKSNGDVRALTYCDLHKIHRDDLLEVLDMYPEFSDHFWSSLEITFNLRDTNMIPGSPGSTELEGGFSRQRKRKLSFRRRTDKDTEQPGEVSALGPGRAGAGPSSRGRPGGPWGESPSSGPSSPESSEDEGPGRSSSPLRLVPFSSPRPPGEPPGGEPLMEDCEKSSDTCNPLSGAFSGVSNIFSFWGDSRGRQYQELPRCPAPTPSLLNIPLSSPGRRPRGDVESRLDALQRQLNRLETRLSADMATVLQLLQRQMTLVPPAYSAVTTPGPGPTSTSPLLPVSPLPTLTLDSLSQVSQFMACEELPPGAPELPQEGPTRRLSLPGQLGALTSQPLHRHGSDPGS
Procedure, shortened: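 Thallium serves as surrogate for K+ influx through BacMam-delivered hERG in U2OS cells. Compounds are added for about 10 minutes after dye loading; stimulation buffer then starts flux, monitored kinetically on FDSS.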

[2] = S16 Schwann cell viability assay (CellTiter-Glo assay) (AID 624031);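 also: cellular ATP luminescence as a viability measure; series mostly up to about 58 µM; nearly all actives have a fitted effect of over 70% in size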
Procedure, shortened: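 Native S16 rat Schwann cells in DMEM/10% FBS without phenol red were incubated overnight, then exposed to compounds for 24 h at 37 °C/5% CO2. Viability was read as ATP luminescence (CellTiter-Glo), normalized to no-cell wells and DMSO (0%).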

[3] = S16 Schwann cell PMP22 intronic element firefly luciferase assay (AID 624032); also: nearly all actives have a fitted effect of over 30% in size; also: potency is read from the fitted curve at half-maximal effect
Procedure, shortened: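 Rat S16 Schwann cells stably carrying firefly luciferase driven by a PMP22 intronic element, in 10% FBS, treated 24 h at 37 C. ONE-Glo luminescence normalized to PTC124 control and DMSO (0%); curves classed by r2, magnitude and activity.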

[4] = S16 Schwann cell PMP22 intronic element beta-lactamase assay (AID 624044; calls by dose curve; also: nearly all actives have a fitted effect of over 15% in size)
Procedure, shortened: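 Beta-lactamase reporter under a PMP22 intronic regulatory element in stable S16 rat Schwann cells; 24 h compound exposure. 460 nm blue signal normalized between DMSO (0%) and potassium clavulanate, with 535 nm FRET tracking viability; curves classed by r2 and response.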

[5] = biological target: Glutaminase kidney isoform, mitochondrial (Homo sapiens) (UniProt O94925); assay: qHTS for Inhibitors of Glutaminase (GLS): LOPAC Validation (AID 624146);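 also: glutamate product detected by oxidase and peroxidase coupled Amplex red fluorescence gain; series mostly up to about 46 µM; nearly all actives have a fitted effect of over 60% in size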
Chain of Glutaminase kidney isoform, mitochondrial (Homo sapiens) (O94925 whole entry, looked up, canonical isoform): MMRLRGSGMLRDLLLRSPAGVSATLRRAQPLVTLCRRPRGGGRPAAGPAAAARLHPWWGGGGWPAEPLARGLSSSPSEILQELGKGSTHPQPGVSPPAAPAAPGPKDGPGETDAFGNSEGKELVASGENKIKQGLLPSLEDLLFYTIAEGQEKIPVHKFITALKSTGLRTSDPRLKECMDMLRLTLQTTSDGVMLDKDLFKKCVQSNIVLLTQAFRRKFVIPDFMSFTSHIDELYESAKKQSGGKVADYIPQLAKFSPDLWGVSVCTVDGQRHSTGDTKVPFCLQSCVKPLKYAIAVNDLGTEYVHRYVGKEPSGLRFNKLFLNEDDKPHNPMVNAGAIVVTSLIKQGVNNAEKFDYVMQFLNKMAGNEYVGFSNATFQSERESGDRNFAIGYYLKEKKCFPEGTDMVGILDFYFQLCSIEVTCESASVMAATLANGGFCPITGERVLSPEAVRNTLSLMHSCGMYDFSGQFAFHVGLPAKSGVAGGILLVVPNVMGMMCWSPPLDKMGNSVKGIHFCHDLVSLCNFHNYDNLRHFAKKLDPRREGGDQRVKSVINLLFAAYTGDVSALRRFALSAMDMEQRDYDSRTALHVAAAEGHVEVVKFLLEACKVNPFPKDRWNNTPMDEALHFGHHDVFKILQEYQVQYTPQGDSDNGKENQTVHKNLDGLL
Procedure, shortened: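 Compounds were pin-transferred onto hKGA, after which L-glutamine (1 mM solution) and a detection mix of glutamate oxidase, HRP and Amplex Red were added. Initial and 30 min RT fluorescence reads were collected.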

[6] = qHTS of Trypanosoma Brucei Inhibitors: LOPAC Validation (AID 624147)
Procedure, shortened: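 TbPYK + substrate in 50 mM TEA pH 7.2, 100 mM KCl, 10 mM MgCl2, 0.05% BSA, 0.01% Tween-20; cpd pinned; ADP 130 uM final; 45 min RT; Kinase-Glo Plus 10 min; luminescence endpoint.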

[7] = biological target: Glucagon-like peptide 1 receptor (Homo sapiens) (UniProt P43220); assay: qHTS of GLP-1 Receptor Agonists: LOPAC Validation (AID 624148);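 also: higher luminescence signal means agonism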
Chain of Glucagon-like peptide 1 receptor (Homo sapiens) (P43220 whole entry, looked up): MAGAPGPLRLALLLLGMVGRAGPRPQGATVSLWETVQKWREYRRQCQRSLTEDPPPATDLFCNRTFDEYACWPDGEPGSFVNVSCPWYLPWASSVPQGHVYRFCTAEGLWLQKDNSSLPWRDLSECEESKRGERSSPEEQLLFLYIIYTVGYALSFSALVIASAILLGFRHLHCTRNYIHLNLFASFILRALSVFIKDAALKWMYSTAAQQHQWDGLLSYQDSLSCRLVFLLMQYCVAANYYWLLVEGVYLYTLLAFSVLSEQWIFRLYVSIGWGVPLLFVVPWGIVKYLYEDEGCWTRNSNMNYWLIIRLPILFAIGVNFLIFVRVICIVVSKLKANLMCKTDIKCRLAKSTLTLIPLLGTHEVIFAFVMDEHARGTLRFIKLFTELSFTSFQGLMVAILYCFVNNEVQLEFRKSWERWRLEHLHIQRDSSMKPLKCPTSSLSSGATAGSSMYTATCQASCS
Procedure, shortened: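 HEK293 cells stably co-expressing GLP-1R and a cAMP-responsive luciferase reporter, plated 12 hours before compound, then incubated 4-6 hr at 37 deg C. Luminescence read 12 min after detection reagent.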

[8] = qHTS of Nrf2 Activators: LOPAC Validation (AID 624149)
Procedure, shortened: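 Cells (AREc32_Fluc) are plated at 1000 per well in OPTI-MEM containing 5% FBS and left overnight. Compounds are pinned in and incubated 24 hr at 37 deg C, and firefly luciferase is detected with Steady-Glo.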

[9] = HTS Assay for Allosteric Antagonists of the Human D2 Dopamine Receptor: Hit Validation in HTRF (AID 624455);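 also: stable D1 dopamine receptor cell line scored for blocking the D1 response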
Procedure, shortened: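 Inhibition of the D1-mediated response is measured by HTRF in cells that stably express the D1 dopamine receptor. Compounds reaching this step are hits from calcium-flux antagonism testing at EC80 dopamine in inducible Hek293 Trex D2 cells.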

CN1c2cc(O)c(N=NC(N)=O)cc2CC1S(=O)(=O)O (stereo not drawn)
Potency [1]: inactive | outcome [2]: inactive | Potency [3]: inactive | Potency [4]: inactive

C[C@H]1C[C@@H]2[C@@H]([C@@H](O)C[C@@]3(C)[C@H]2CC[C@]3(O)C(=O)CO)[C@@]2(C)C=CC(=O)C=C12
Potency [1]: inactive | outcome [2]: inactive | Potency [3]: inactive | Potency [4]: inactive

O=c1c2ccccc2nc2n1CCc1c-2[nH]c2ccccc12
Potency [1]: inactive | outcome [5]: inactive | outcome [6]: inactive | outcome [7]: inactive | outcome [8]: inactive | outcome [9]: inactive

COc1cc(C(=O)NS(=O)(=O)c2ccccc2C)ccc1Cc1cn(C)c2ccc(NC(=O)OC3CCCC3)cc12
outcome [2]: inactive | Potency [3]: inactive | Potency [4]: inactive

CC(C)(C)NC(=O)[C@H]1CN(Cc2cccnc2)CCN1C[C@@H](O)C[C@@H](Cc1ccccc1)C(=O)N[C@H]1c2ccccc2C[C@H]1O
Potency [1]: inactive | Potency [3]: 36.1 µM (active) | Potency [4]: inactive

CC1(C)O[C@@H]2C[C@@H]3[C@H]4C[C@@H](F)C5=CC(=O)C=C[C@]5(C)[C@@]4(F)[C@@H](O)C[C@]3(C)[C@]2(C(=O)CO)O1
outcome [2]: inactive | Potency [3]: inactive | Potency [4]: inactive

O=C(O)CO.[NH2-].[NH2-].[Pt+2]
Potency [1]: inactive | outcome [2]: inactive | Potency [3]: inactive

Nc1ccn([C@@H]2CS[C@H](CO)O2)c(=O)n1
Potency [1]: inactive | outcome [2]: inactive | Potency [3]: inactive

CC=CC1=C(C(=O)O)N2C(=O)[C@H](NC(=O)[C@H](N)c3ccc(O)cc3)[C@@H]2SC1
Potency [1]: inactive | outcome [2]: inactive | Potency [3]: inactive

Cc1nc2ccc(CN(C)c3ccc(C(=O)N[C@@H](CCC(=O)O)C(=O)O)s3)cc2c(=O)[nH]1
Potency [1]: inactive
